# Screening data: PubChem, National Center for Advancing Translational Sciences (NCATS)
# Rows were chosen to be rich in hits. Some 7.1% of all compounds tested hit in one or more screens of this group.
# MCF10A rerep: A quantitative high throughput screen for small molecules that induce DNA re-replication in MCF 10a normal breast cells; MCF 10A DNA re-replication, Hoechst nuclear intensity, 48 h; Potency, µM (series often up to 46.1 µM), for the others: at the highest dose activity, positive = re-replication, most hits filed as activators; actives 2.9% (n = 350,000); AID 624296, 2012; also: potency is read from the fitted curve at half-maximal effect; % of control where 0% means no effect; nearly all actives have a fitted effect of over 50% in size
# SW480 rerep: A quantitative high throughput screen for small molecules that induce DNA re-replication in SW480 colon adenocarcinoma cells. actives 1.8% (n = 340,000). SW480 DNA re-replication, Hoechst DNA content imaging, 48 h. Potency, µM (highest dose often 46.1 µM), for inactives: top-dose re-replication activation, usual class: activators; also: potency is read from the fitted curve at half-maximal effect; % of control where 0% means no effect; nearly all actives have a fitted effect of over 55% in size
#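 Image-based read-out: total Hoechst fluorescence of nuclei (405 nm excitation, 500-530 nm emission), with hits raising the fraction of high-intensity nuclei. SW480 colon cells incubated 48 hr with compounds at 37 C.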
# PINK1 modulator: A Quantitative High throughput Screen to Identify Chemical Modulators of PINK1 Expression; PINK1 immunofluorescence, high-content cytometry, 24 h; Potency, µM (titrated, usually from 76.6 µM), for the others: top-dose activation (PINK1 increase), hits mostly activators; AID 624263, 2012; actives 0.2% (n = 410,000); active = well fitted activation curve with a large enough effect; inconclusive = small, poorly fitted or top-dose-only effect; cell line not stated here; also: potency is read from the fitted curve at half-maximal effect; % of control where 0% means no effect; nearly all actives have a fitted effect of over 65% in size
#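 Readout is PINK1 immunofluorescence, quantified alongside mitochondrial, cell and nuclear markers by laser-scanning microplate cytometry. Cells from a stable line were exposed to compound titrations (5 concentrations) for 24 hours, with CCCP controls.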
# IL-1B inflam inh: qHTS for Inhibitors of Inflammasome Signaling: IL-1-beta AlphaLISA Primary Screen | THP-1 LPS/ATP IL-1B secretion, AlphaLISA, 16 h; hits give low values | actives 4.7% (n = 360,000) | activity change, % at 57.5 µM; in the data active = activity change below about -50%; inconclusive = mostly about -30% to -49%; also: % is scaled to controls: 0 for no effect and ±100 for the full control effect
#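 THP-1 cells pretreated 1 hr with compounds (up to 57.5 uM final), then stimulated with LPS (250 ng/mL final) plus ATP (1.25 mM final); secreted IL-1B measured by AlphaLISA after 16 hr, decreased signal indicating inhibition.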
# S2 tox: Viability Counterscreen for Primary qHTS for Inhibitors of ATXN expression | AID 651635, 2014 | Potency, µM (highest dose often 56.7 µM), most hits filed as cytotoxic | S2 cells (HEK-293 line with an ATXN2-luciferase reporter) viability, CellTiter-Fluor protease fluorescence, 24 h | actives 0.49% (n = 400,000); also: potency is read from the fitted curve at half-maximal effect; nearly all actives have a fitted effect of over 40% in size
# ATXN2 expr inh: Primary qHTS for Inhibitors of ATXN expression; actives 0.72% (n = 360,000); HEK-293 ATXN2-luciferase reporter, luminescence, 24 h; Potency, µM (series often up to 57 µM), for inactives: at the highest dose activity change, negative = inhibition, most hits filed as inhibitors; also: potency is read from the fitted curve at half-maximal effect; % is scaled to controls: 0 for no effect and ±100 for the full control effect; nearly all actives have a fitted effect of over 55% in size
#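 qHTS (up to 57 uM final) was run with 24 h compound exposure of reporter cells at 37 °C. Each well was multiplexed: SteadyGlo luminescence measured ATXN2-luciferase expression after a fluorogenic Gly-Phe-AFC viability readout (25 uM final).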
# * marks the source's active call; other numbers are inactive results; i = inactive; ? = inconclusive; · = not tested or not shown; [ ] = another dose, or the depositor's remark. Unless noted, calls follow the shape of the dose curve; as a rule, active = well fitted curve in the direction sought with a large enough effect; inconclusive = small, poorly fitted or top-dose-only effect, or another doubt; inactive = no such curve, though single readings can be large; an effect the other way counts as inactive or inconclusive.
SMILES,MCF10A rerep,SW480 rerep,PINK1 modulator,IL-1B inflam inh,S2 tox,ATXN2 expr inh
CCOC(=O)N1CCc2c(sc(NCc3ccc(N(C)C)cc3)c2C(=O)Nc2ccccc2OCC)C1,·,·,4.4%,·,i,-15.3%
CCCS(=O)(=O)NCc1c(C)ncc2c1CCN(C(=O)c1ccc(Cl)cc1)C2,·,·,-0.1%,·,i,·
O=C(/C=C/c1cccs1)Nc1cccc(NC(=O)/C=C/c2cccs2)n1,18.4µM*,-0.7%,-3.7%,-4.2,i,-21.8%
COc1ccc(S(=O)(=O)N(C)C[C@@H]2Oc3cc(C#CC4CCCCC4)ccc3S(=O)(=O)N([C@@H](C)CO)C[C@@H]2C)cc1,·,·,2.2%,-52.2*,?,-30.5%
CCc1c(C)sc2c1CCN(Cc1cccc(OC)c1)C2c1ccccc1 (configuration not stated),·,·,-0.7%,·,?,-25.1%
O=c1[nH]c(=O)n(Cc2ccco2)c2c1C(C(F)(F)F)(C(F)(F)F)N=C(c1ccc(F)cc1)N2,17.6%,1.5%,12.6µM*,-67.7*,?,?
COc1ccccc1/C=C/C(=O)c1cc(Br)ccc1OC(=O)c1ccco1,10.3µM*,?,-1.8%,-97.7*,?,?
CCCCC(=O)NC(c1ccc(N(C)C)cc1)c1ccc2cccnc2c1O (configuration not stated),?,?,3.0%,116.4,?,?
O=C(N=Nc1c(O)n(Cc2ccccc2)c2ccccc12)c1cc2ccccc2cc1O,10.3µM*,?,1.1%,0.8,·,-33.5%
COc1ccc(OCCCCn2c(-c3ccc(Cl)cc3)nc3ccccc3c2=O)cc1,·,·,-0.2%,·,i,1.3%
CC(=O)c1cccc(NC(=O)CCc2c(C)nc3c(-c4ccc(F)cc4)c(C)nn3c2C)c1,·,·,0.1%,·,i,1.7%
CCCCCn1c(C(C)NC(=O)c2ccccc2)nc2ccccc21 (configuration not stated),·,·,3.0%,·,i,-18.7%
Nc1nccc(-c2ccc3noc(-c4ccc(Cl)cc4)c3c2)n1,·,·,·,·,·,-17.7%
O=C1C=C(NC2=CC3OC(c4ccccc4)OCC3OC2=O)CCC1 (configuration not stated),?,?,28.4%,-117.5*,?,-25.4%
COc1ccc(S(=O)(=O)N2c3ccccc3OCC2c2ccccc2)cc1 (configuration not stated),5.8µM*,3.66µM*,2.3%,39.2,i,?
CCOC(=O)C1Nc2ccc(C(F)(F)F)cc2C2c3ccccc3CC12 (configuration not stated),?,2.9%,-1.3%,-99.3*,?,25.1µM*
O=C(c1ccco1)N(CCCN1CCOCC1)c1nc(-c2ccc(Cl)cc2)cs1,10.3µM*,?,3.7%[38.3 µM],?,i,?
O=C1C=CC(=O)c2c(O)c(N3CCN(CCO)CC3)c(Cl)c(O)c21,0.2%,0.651µM*,-1.7%,-73.4*,7.94µM*,5.62µM*
CCOc1cc(C)c(S(=O)(=O)Nc2ccc(Cl)cn2)cc1C,23.1µM*,15.6%,1.2%[38.3 µM],-2.4,i,-0.1%
Cc1ccc(S(=O)(=O)NCCC(=O)N2CCN(c3cccc(Cl)c3)CC2)cc1C,2.2%,22.3%,-1.5%,-1.2,i,-30.3%
COc1cc2c(cc1OC)CN(C(=O)CSc1nc3[nH]ncc3c(=O)n1-c1ccccc1)CC2,-1.0%,5.0%,0.7%,-17.1,i,-21.3%
CCCCCc1ccc(OCCCC[n+]2ccccc2)c(CCCCC)c1,23.1µM*,?,3.6%,-92.8*,?,14.1µM*
COc1ccc(N2CCN(C(=O)CSc3nnc4c(C)cc5ccc(C)c(C)c5n34)CC2)cc1,6.7%,-0.6%,-1.4%,-65.9*,i,-3.9%
O=C(/C=C/c1ccc(Cl)cc1)NCCSc1ccccc1,1.7%,-9.0%,4.1%,-7.6,i,0.2%
CC(=O)NC(c1ccc([N+](=O)[O-])cc1)c1c(O)ccc2ccccc12 (configuration not stated),-2.1%,4.4%,2.8%,-8.7,i,0.6%
SMILES,MCF10A rerep,SW480 rerep,PINK1 modulator,IL-1B inflam inh,S2 tox,ATXN2 expr inh
COc1ccc(CCNc2ncnc3c2[nH]c2cc(OC)c(OC)cc23)cc1OC,18.4µM*,18.4µM*,-2.0%,·,?,?
C/C=C/c1ccc(OCC(=O)Nc2ccc(C(N)=O)cc2)c(OC)c1,?,-0.2%,6.1%,-11.8,i,-11.4%
Cc1cc(C)c2c(N)c(C(=O)c3ccc(Cl)c(Cl)c3)sc2n1,0.2%,-3.7%,6.6%,-6.6,i,·
CCCCNc1nc2c(S(=O)(=O)c3ccccc3)nnn2c2ccccc12,14.1%,-9.3%,-1.1%,45.6,i,6.0%
CCc1ccc(C2=NN(c3ccc(S(N)(=O)=O)cc3)C(c3ccc(F)cc3)C2)cc1 (configuration not stated),?,9.2µM*,-1.8%,-86.7*,?,?
COc1ccc(NC(=O)C(=O)NCCC2CCCCN2S(=O)(=O)c2ccccc2)cc1 (configuration not stated),?,14.6µM*,5.8%,-1.5,i,-23.4%
O=C(/C=C/c1ccco1)N1CCC(Cc2ccccc2)CC1,?,?,1.4%,-66.8*,i,35.8%
CCOc1ccc2[nH]c(=O)c(CN(Cc3ccco3)C(=O)c3cccc(F)c3)cc2c1,-2.7%,1.8%,3.9%,2.3,i,2.6%
N#Cc1c(-c2ccccc2Cl)c2c([nH]c1=O)-c1ccccc1OC2,4.11µM*,18.4µM*,-0.4%,31.5,·,-5.7%
COc1cc(C)c(CN2C[C@H](Sc3ccccn3)C[C@H]2C(=O)N(C)C)cc1C,·,·,0.4%,·,i,·
O=C(Cc1cc(=O)[nH][nH]1)N/N=C/c1c(F)cccc1Cl,1.2%,-0.8%,-0.6%,-10.3,i,29.4%
CCN=C1NN=C(c2c[nH]c3ccccc23)CS1,0.6%,0.2%,-0.2%,-105.7*,i,-28.1%
CC(OC(=O)c1ccccc1OCC(=O)Nc1ccc(Br)cc1)C(=O)NC1CCCC1 (configuration not stated),·,·,0.7%,·,·,·
Cc1ccc2onc(CC(=O)Nc3ccc(C(C)C)cc3)c2c1,·,·,1.8%,·,i,6.1%
COc1ccc(CNC(=O)C(=O)NCCC2CCCCN2S(=O)(=O)c2ccccc2)cc1 (configuration not stated),10.3%,-1.3%,-3.2%,-12.2,i,-12.5%
O=C(NC12CC3CC(CC(C3)C1)C2)c1cc2nc(-c3ccco3)cc(C(F)(F)F)n2n1,3.66µM*,14.6µM*,?,-15.1,i,6.6%
CCc1ccc(C)[n+](CC(=O)c2cccs2)c1,?,-3.8%,-0.5%,-57.6*,i,0.0%
CN(CC(O)COc1ccc2ccccc2c1)C1CCCCC1 (configuration not stated),?,5.7%,4.8%,-82.0*,i,-13.1%
Cc1ccc2oc3c(c(=O)c2c1)C(c1cccc(Br)c1)N(Cc1ccco1)C3=O (configuration not stated),?,?,?,0.0,i,-7.6%
N#Cc1nc(-c2ccco2)oc1N1CCN(c2cccc(Cl)c2)CC1,23.6%,-4.2%,1.3%[38.3 µM],-61.9*,i,-20.5%
CCOc1cc(/C=N/Nc2cccc(C(=O)O)c2)ccc1OC(=O)c1ccccc1,1.1%,-3.2%,1.6%,6.1,i,14.1µM*
